A selection: hits, their analogues and other compounds. The true share with any hit is near 1.6%.
PG9 binder: PG9 antibody binding by small molecule; TR-FRET gp120-PG9 antibody binding; inhibition, % at 6.7 µM; hit rate 0.43% among 360,000; AID 624416; in the data active = inhibition above about 8.5%
V-ATPase pH: yeast V-ATPase proton transport regulation by pHLuorin; hit rate 0.37% among 350,000; response, % at 10 µM; AID 504577; S. cerevisiae, pHLuorin cytosolic pH fluorescence; in the data active = response mostly above about 7.3%, no sharp cut-off; inactive = mostly below about 5.4%; note: actives read high
NPR2 activator: GC-B (human) receptor activation | activation, % at 10 µM | AID 1920062 | hit rate 0.11% among 370,000 | P20594 | HEK293-GC-B cells, CNP EC30, cGMP TR-FRET; 0% at EC30 CNP, 100% saturating CNP;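 active = activation at 10 µM reaching about 35% in either raw or pattern-adjusted values, limit read from the data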
NPR1 activator: GC-A (human) enzyme activation; P16066; HEK293 GC-A cells, cGMP TR-FRET, EC30 ANP; 0% at EC30 ANP, 100% saturating ANP; activation, % at 10 µM; hit rate 0.14% among 370,000; AID 1671463; in the data active = activation above about 40%
NR1D1 modulator: Rev-erb alpha (human) modulation; P20393; Rev-erbα–FITC-DNA binding, fluorescence polarization, 90 min; activity, % at 10 µM; hit rate 0.79% among 370,000; AID 1259318;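 active = activity above about 14%, limit read from the data; passing the limit was not always enough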
PG9 bind confirm: PG9 antibody binding, confirmed; inhibition, % at 6.7 µM; AID 651571; shares compounds with PG9 binder; hit rate 90% among 1,500; TR-FRET PG9 antibody binding, biochemical; in the data active = inhibition above about 9%
PGV04 Ab binding: counter-screen for PG9 binders: binding control antibody PGV04. AID 651604. inhibition, % at 6.7 µM. hit rate 95% among 1,500. TR-FRET PGV04 antibody-gp120 binding, biochemical. shares compounds with PG9 binder; in the data active = inhibition above about 9.5%
Hits are given with their value; . = inactive; / = no result given.

SMILES	PG9 binder	V-ATPase pH	NPR2 activator	NPR1 activator	NR1D1 modulator	PG9 bind confirm	PGV04 Ab binding
COc1ccc(-c2c(Sc3ccccc3)c3cc(-c4ccc(OC)c(F)c4)ccc3n2C)cc1	27	/	.	.	.	.	36
Cc1ccc(C(=O)C2=C(O)C(=O)N(Cc3cccnc3)C2c2cccc(Oc3ccccc3)c2)o1 (stereo unspecified)	48	/	.	.	.	47	54
Cn1c(CNC(=O)C2CCCCC2)cc2cc(Cl)ccc21	19	.	.	.	.	22	34
CCCOc1ccc(/C(O)=C2/C(=O)C(=O)N(c3ccccn3)C2c2ccc(OC)cc2)cc1C (stereo unspecified)	17	.	.	.	.	25	36
COc1ccc(C)c2sc(=NC(=O)c3ccc(C(C)=O)cc3)n(C)c12	.	.	.	.	.	/	/
O=C(O)CSc1c2c(nc3cc(C(=O)Nc4cccc(C(F)(F)F)c4)ccc13)CCC2	16	.	.	.	.	33	54
COc1ccc(-c2cc3nc(NCc4ccc(C)cc4C)n(C)c(=O)c3s2)cc1OC	13	/	.	.	.	13	20
CCCC[n+]1ccn(-c2nc3ccccc3nc2[N-]S(=O)(=O)c2ccc(Cl)cc2)c1	17	.	.	.	.	28	34
O=C(NC1CCN(Cc2ccccc2)CC1)C1CCN(S(=O)(=O)c2ccc(Cl)cc2)CC1	.	.	.	.	.	/	/
COC(=O)C1CN(Cc2ccc(F)cc2)CCS(=O)(=O)N1Cc1cn(CCOC(C)=O)nn1 (stereo unspecified)	/	/	.	.	.	/	/
CCOc1ccc(OCCC(=O)OCC(=O)NC(C)c2ccccc2)cc1 (stereo unspecified)	.	.	.	.	.	/	/
CC(C)C(=O)N1CC[C@H]2[C@H](CCCN2Cc2ccccc2)C1	/	/	.	.	.	/	/
Cc1ccc(C(=O)C2=C(O)C(=O)N(c3ncccn3)C2c2ccc(Cl)cc2)o1 (stereo unspecified)	19	.	.	.	.	31	39
CCCCCn1c(SCC(=O)c2ccccc2)nc2cc(C(=O)NCc3ccco3)ccc2c1=O	.	.	.	.	.	/	/
CN(Cc1ccccc1)S(=O)(=O)c1cccc(C(=O)OCc2ccc(Oc3ccccc3)cc2)c1	/	/	.	.	.	/	/
CCc1ccc(-c2nc3ccc(Br)cc3c(C(=O)O)c2C)s1	27	.	.	.	.	33	59
CSc1nc(N)nc(SCC(=O)c2ccc(C)cc2)c1C#N	23	.	.	.	.	27	35
COc1ccc(C(=O)NCC(=O)Nc2ccc(F)cc2)cc1OC	.	.	.	.	.	/	/
COc1ccc(C(=O)Nc2ccc(S(=O)(=O)N3CCCC3)cc2)c(OC)c1	11	.	.	.	.	13	17
C[C@]12CCC(=O)C=C1CCC1C2[C@@H](O)C[C@@]2(C)C1CC[C@]2(O)C(=O)COC(=O)CCC(=O)O (stereo partly specified)	/	/	/	/	.	/	/
Cc1ccc(C)c(NC(=O)C2CCCN(S(=O)(=O)c3ccc4[nH]c(=O)ccc4c3)C2)c1 (stereo unspecified)	16	.	.	.	.	13	21
C[N+]1=C2N[C@@H](c3ccccc3)CC(=O)N2/C(=C\c2ccccc2)[C@@H]1Cc1ccccc1	/	/	.	.	.	/	/
CCOC(=O)[C@]12CCCCC/C=C\1N(CCc1ccc(Cl)cc1)C(=O)[C@H]2CC(=O)N1CCOCC1	/	/	.	.	.	/	/
CCOC(=O)c1c(NC(=S)Nc2ccc(OC)cc2)sc2c1CCCCC2	.	.	.	.	.	/	/
COC(=O)c1cc(-c2ccc(OC)c(OC)c2)c2c(=O)[nH]c(=O)n(C)c2n1	21	.	.	.	.	21	29
O=C(Nc1cc(F)cc(F)c1)c1sc(Cl)nc1-c1ccccc1	9.6	.	.	.	.	14	42
COc1cccc(CC(=O)Nc2ccc3c(c2)c(=O)n(C)n3-c2ccc(C(C)(C)C)cc2)c1	.	/	.	.	.	/	/
CC(=O)OC1CC(C)(C)N(OC(=O)c2ccc(N)cc2)C(C)(C)C1	29	.	.	.	.	32	43
O=S1(=O)c2ccc(N3CCCC3)cc2Oc2ccccc2CN1Cc1cn(Cc2cccc(C(F)(F)F)c2)nn1	/	/	.	.	.	/	/

High-throughput results deposited in PubChem BioAssay by several laboratories.
